This excerpt belongs to a sample that is enriched for hits.
Gal4-VP16 FLuc: inhibits Gal4-VP16 luciferase reporter, ROR gamma counter-screen | Potency, µM (titrated, usually from 53.6 µM), usual class: inhibitors | Drosophila S2 Gal4-VP16 UAS-luciferase, luminescence, 20 h | hit rate 3.5% among 310,000;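 also: Gal4-VP16 expression switched on by copper sulfate through the metallothionein promoter; nearly all actives have a fitted effect of over 50% in size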
RORg inh: ROR gamma (mouse) transcription inhibition. P51450. Drosophila S2 Gal4-RORgamma UAS-luciferase reporter, 20 h. Potency, µM (titrated, usually from 53.6 µM), hits mostly inhibitors. hit rate 5.4% among 310,000. AID 2551; also: nearly all actives have a fitted effect of over 60% in size
Target sequence (P51450 whole entry, looked up, the tested form may be a part): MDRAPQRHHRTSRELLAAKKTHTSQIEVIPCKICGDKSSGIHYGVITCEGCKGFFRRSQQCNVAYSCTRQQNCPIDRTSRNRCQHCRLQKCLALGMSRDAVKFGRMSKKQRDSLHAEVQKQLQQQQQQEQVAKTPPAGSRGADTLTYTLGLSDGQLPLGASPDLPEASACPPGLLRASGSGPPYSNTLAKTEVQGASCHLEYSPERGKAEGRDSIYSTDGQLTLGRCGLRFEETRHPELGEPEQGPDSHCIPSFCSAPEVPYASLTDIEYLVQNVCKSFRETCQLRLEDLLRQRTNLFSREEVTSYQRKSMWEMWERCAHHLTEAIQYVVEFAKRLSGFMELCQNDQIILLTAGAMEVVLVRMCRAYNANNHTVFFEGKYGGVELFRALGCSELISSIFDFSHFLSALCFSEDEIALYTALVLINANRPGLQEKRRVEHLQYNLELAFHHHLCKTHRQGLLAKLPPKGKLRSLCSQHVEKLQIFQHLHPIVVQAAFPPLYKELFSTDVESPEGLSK
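In this cell-based reporter format, copper sulfate (700 uM final) drives Gal4–ROR gamma fusion expression from a metallothionein promoter in Drosophila Schneider cells; compounds preincubated 1 hr, reporter read after 20 hr at ambient temperature.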
Integrin act MD: integrin-mediated muscular dystrophy alleviation activation | alpha7betagal myoblasts, beta-gal FDG fluorescence, 48 h | Potency, µM (titrated, usually from 38.3 µM), actives largely listed as activators | hit rate 0.064% among 350,000; also: nearly all actives have a fitted effect of over 60% in size
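alpha7betagal+/- myoblasts (passage 13, 250/well) treated 48 h at 37C with compounds at 1:260 dilution of DMSO stock. Lysed, then beta-galactosidase activity read as FDG fluorescence (ex 480/em 540) after 30 min, with pre-read for autofluorescence.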
Giardia killer: Giardia lamblia killing | Giardia lamblia trophozoite viability | hit rate 0.15% among 340,000 | activity change, % at 7.66 µM, hits read low; in the data active = activity change below about -80%; inconclusive = between about -30% and that limit;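 also: parasites exposed to compound for two days anaerobically before the ATP read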
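Each well holds 100 Giardia trophozoites and compound. After two days (48 hrs) at 37 deg C in anaerobic conditions, ATP is quantified by luminescence.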
ERG-DNA inh: inhibitors of human ERG Ets domain-DNA interaction; P11308; fluorescence polarization, His-ERG Ets domain / labelled DNA; Potency, µM (doses to about 76.9 µM), hits mostly inhibitors; hit rate 0.028% among 370,000; active = well fitted inhibition curve with a large enough effect in the polarisation, with a control signal flat; inconclusive = small, poorly fitted or top-dose-only effect, or effect the other way, or a change in a side signal; inactive = no such curve, though single readings can be large or run the other way; the % refers to the polarisation;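 also: polarization taken with two DNA probes labelled with fluorescein and Texas red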
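His-tagged ERG Ets domain (1 uM in the protein solution; 300mM KCl, 50mM Tris-HCl, 1mM EDTA, 1mM DTT, pH 7.5) received compound, then a probe mix of 5 nM fluorescein-DNA and 100nM Texas-615-DNA. Fluorescence polarization was read for both dyes.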
Large screens that a line does not name were inactive; ! = a repeat was not active. Unless noted, calls follow the shape of the dose curve; as a rule, active = well fitted curve in the direction sought with a large enough effect; inconclusive = small, poorly fitted or top-dose-only effect, or another doubt; inactive = no such curve, though single readings can be large; an effect the other way counts as inactive or inconclusive.

N/C(=N\OC(=O)CCC1CCCCC1)c1ccc([N+](=O)[O-])cc1	none
O=C(CCNC(=O)c1ccccc1)OCC(=O)c1cccc(Cl)c1	none
Cc1c(-c2ccccc2)sc2nc[nH]c(=S)c12	Gal4-VP16 FLuc 1µM, RORg inh 0.5µM
Cc1ccc(C(c2sc3nc(-c4ccco4)nn3c2O)N2CCN(Cc3ccccc3)CC2)cc1 (centres undefined)	none (no result: Gal4-VP16 FLuc, RORg inh, Integrin act MD, Giardia killer)
Cc1ccc2cccc(NC(=O)C(F)(F)F)c2n1	RORg inh inconclusive
COc1cccc2sc(NNC(=O)COc3ccccc3)nc12	RORg inh 4.5µM, Integrin act MD inconclusive
COc1ccc(NC(=S)Nc2cc(-c3ccccc3)[nH]n2)cc1Cl	Gal4-VP16 FLuc 2µM, RORg inh 2.82µM
O=C(CS(=O)c1ccccc1[N+](=O)[O-])Oc1ccc(Br)cc1 (centres undefined)	Integrin act MD inconclusive
O=c1oc2ccccc2cc1-c1nc(-c2ccccc2)no1	Gal4-VP16 FLuc 8.91µM, RORg inh 11.2µM
COC(=O)CC(=O)CSc1nc2c(cc1C#N)CCC2	Gal4-VP16 FLuc 18µM, RORg inh inconclusive
COCCCNC(=O)CCCn1c(=O)c2ccccc2n(CC(=O)Nc2ccc(C)cc2Cl)c1=O	none (no result: Gal4-VP16 FLuc, RORg inh, Integrin act MD, Giardia killer)
Cc1cc(CC(C)C)n(-c2nc3ccccc3c(=O)n2OCC(N)=O)n1	Gal4-VP16 FLuc 5.62µM, RORg inh 2.24µM
CCn1c(-c2cc(-c3cc(C)ccc3C)nc3ccccc23)n[nH]c1=S	RORg inh inconclusive
CNC(=O)c1[nH]cnc1C(=O)N[C@@H](C)C(=O)OCc1ccccc1	none
CCC/C(C)=N/NC(=O)c1ccccc1O	Gal4-VP16 FLuc inconclusive, RORg inh inconclusive
CC(=O)OCC(NC(=O)C(COCc1ccccc1)NC(=O)OC(C)(C)C)C1OC(n2cc(C)c(=O)[nH]c2=O)C(OC(C)=O)C1OC(C)=O (centres undefined)	none (no result: Integrin act MD, ERG-DNA inh)
COc1ccccc1CN1CC[C@@]2(CCCN(C(=O)c3cnccn3)C2)C1	none (no result: Integrin act MD, Giardia killer, ERG-DNA inh)
COC(=O)CC1C(C)(C)C(=O)C2CC3=C(CC[C@]4(C)C3=CC(=O)OC4c3ccoc3)[C@@]1(C)C2=O (some centres undefined)	none (no result: Integrin act MD, Giardia killer, ERG-DNA inh)
Cc1ccc(CN2CCCn3nc(C(=O)NCc4cc(C)ccc4C)cc3C2=O)cc1	none (no result: Gal4-VP16 FLuc, RORg inh, Integrin act MD, Giardia killer)
CC(=O)Nc1ccc(NCc2cccs2)cc1	Gal4-VP16 FLuc inconclusive, Integrin act MD inconclusive
Cc1ccc(OCC(=O)Nc2cccc(O)c2)cc1C	none
CCCCN(CC)CCCNC(=O)c1ccc2c(c1)NC(=O)CN2C	none (no result: Gal4-VP16 FLuc, RORg inh, Integrin act MD, Giardia killer)
Cc1ccc(-c2nc(-c3ccncc3)no2)cc1C	Gal4-VP16 FLuc inconclusive, RORg inh 8.91µM
COc1ccc2nc(NC(=O)CSC3=NCCS3)sc2c1	RORg inh inconclusive
CCOC(=O)C1(Cc2ccccc2C)CCCN(S(=O)(=O)CC)C1 (centres undefined)	none
Cc1nc2ccccc2n1CC(O)COc1ccc(Br)cc1 (centres undefined)	Gal4-VP16 FLuc 14.1µM, RORg inh inconclusive
COc1ccc(C(C)NC(=O)Cc2cccs2)cc1 (centres undefined)	none
CCOc1cc2[nH]c(=S)n(CCOC)c(=O)c2cc1OCC	Gal4-VP16 FLuc 8.9µM, RORg inh 2.8µM
COc1ccc2cc(CNCCOCCOCCNCc3ccc4cc(OC)ccc4c3)ccc2c1	none (no result: Gal4-VP16 FLuc, RORg inh)
CCCCCC(=O)NC(=S)Nc1ccc2oc(=O)ccc2c1	Gal4-VP16 FLuc inconclusive, RORg inh 11µM, Integrin act MD inconclusive
Cc1ccc(C2c3c(-c4cc(C)ccc4O)n[nH]c3C(=O)N2Cc2ccco2)cc1 (centres undefined)	none (no result: Gal4-VP16 FLuc, RORg inh, Integrin act MD, Giardia killer)
Cc1cccc(N2C(=O)C(Cc3ccccc3)NC2=S)c1 (centres undefined)	Gal4-VP16 FLuc inconclusive, RORg inh inconclusive
CC(C)COc1ccc(C(=O)Nc2ncn[nH]2)cc1	Gal4-VP16 FLuc 3.5µM, RORg inh 2.8µM
CC1CC[C@@]23CCC4(C)[C@@]5(C)CCC6C(C)(C)C(=O)CC[C@@]6(C)C5C=C[C@@]4(OC2=O)C3C1C (some centres undefined)	RORg inh inconclusive (no result: Integrin act MD, Giardia killer, ERG-DNA inh)
Cc1ccc(-c2cnc3ccccc3n2)cc1C	Gal4-VP16 FLuc inconclusive, RORg inh 10µM
Cc1nnc(SCC(=O)c2ccccc2)n1Cc1ccccc1	none
COc1ccc(C(=O)/C=C/Nc2cc(C)ccn2)cc1	Gal4-VP16 FLuc inconclusive, RORg inh 0.2µM
N#C/C(=C/c1ccco1)c1nc2ccccc2s1	Gal4-VP16 FLuc 5.6µM, RORg inh 5µM
COc1ccc(-c2cc(C(F)(F)F)nc(S(=O)(=O)CCC(=O)N3CCOCC3)n2)cc1	Gal4-VP16 FLuc inconclusive, RORg inh 8.91µM
O=C(c1cc(C(F)(F)F)cc(C(F)(F)F)c1)N1CCC2(CC1)CN(c1ccccn1)C2	Gal4-VP16 FLuc 16µM (no result: Integrin act MD, Giardia killer, ERG-DNA inh)
CCC(OC(=O)c1nsc(Cl)c1Cl)C(=O)NC(C)(C)C (centres undefined)	Integrin act MD inconclusive
CC(C)c1ccc(C(=O)NN2CCOCC2)cc1	Gal4-VP16 FLuc inconclusive, RORg inh inconclusive
O=c1[nH]c2sc3c(c2c(=O)n1Cc1ccccc1)CCC3	none
CC1(C)COCN1S(=O)(=O)c1ccc(C(=O)Nc2nnc(-c3ccc(Cl)s3)o2)cc1	Gal4-VP16 FLuc 0.13µM, RORg inh 0.11µM
COc1cccc(NC(=S)NNC(=O)c2c([N+](=O)[O-])c(C)nn2C)c1	Gal4-VP16 FLuc inconclusive, RORg inh 2.5µM
COc1ccc(C2=Nn3c(nnc3-c3ccc(OC)c(OC)c3)SC2)c(OC)c1	none (no result: Integrin act MD, Giardia killer, ERG-DNA inh)
CCCCSc1cnn(-c2ccccc2)c(=O)c1SCCCC	Gal4-VP16 FLuc 14.1µM, RORg inh inconclusive
COc1cc2c(cc1OC)CN(c1nc(CN3CCCCC3)nc3sc4c(c13)CCCC4)CC2	Gal4-VP16 FLuc inconclusive, RORg inh 11µM
CCCCN(C)CCn1c(=S)[nH]c2cc(OCC)c(OCC)cc2c1=O	Gal4-VP16 FLuc inconclusive, RORg inh 11µM
O=C(NCCN1CCOCC1)c1cc(Cl)ccc1Cl	none
CCn1c(=O)c(C(=O)NNC(=O)c2ccccc2F)c(O)c2ccccc21	Gal4-VP16 FLuc inconclusive, RORg inh 7.9µM
Cc1onc(-c2ccccc2)c1C(=O)NC(=S)Nc1sc2c(c1C#N)CCCC2	RORg inh 3.5µM, Integrin act MD inconclusive
COc1ccc(CCN2CCC(Nc3nc4ccccc4n3Cc3ccc(F)cc3)CC2)cc1	Gal4-VP16 FLuc inconclusive, RORg inh 14µM! (no result: Integrin act MD)
CCOc1ccc(-n2nc3cc(C)c(NC(=O)c4cc(OCC)c(OCC)c(OCC)c4)cc3n2)cc1	none (no result: Gal4-VP16 FLuc, RORg inh, Integrin act MD, Giardia killer)
O=C(NCc1ccc(-c2nc3ccccc3s2)cc1)c1ccco1	none
Cc1occc1C(=O)N/N=C/C=C\c1ccccc1[N+](=O)[O-]	Gal4-VP16 FLuc inconclusive, RORg inh inconclusive
C/C(=C\C(=O)c1ccc(C)cc1)Nc1cccc(O)c1	Gal4-VP16 FLuc 3.5µM, RORg inh 6.3µM
Cc1cccc(/C=C2/S/C(=N/N=C3\CC4CCC3(C)C4(C)C)NC2=O)c1 (centres undefined)	Gal4-VP16 FLuc inconclusive, RORg inh 8.9µM
CC(C)CC1NC(=O)N(CC(=O)N2c3ccccc3NC(=O)C2(C)C)C1=O (centres undefined)	Integrin act MD 5.6µM
CCOC(=O)C1CCN(C(=S)Nc2cccc(C)c2C)CC1	RORg inh 11µM

Assay outcomes as filed in PubChem.
